Bioassay records: PubChem, National Center for Advancing Translational Sciences (NCATS)
HttQ103 aggreg – inhibitors of mutant huntingtin aggregate formation in PC12 cells. Potency, µM (titrated, usually from 46.1 µM), for inactives: top-dose activity change, negative = inhibition, actives largely listed as inhibitors. AID 1688. PC12 HttQ103-GFP aggregates, Acumen cytometry, 40 h. 220,000 compounds, 1.1% hits; further: potency means the concentration at half of the fitted maximal effect; on the % scale 0 is the no-effect control and ±100 the full control effect; nearly all actives have a fitted effect of over 60% in size
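PC12 cells stably carrying ecdysone-inducible HTT exon 1 Q103–GFP were induced with tebufenozide (100 nM final) and treated with library compounds in titration. GFP aggregates in lysates were counted by laser scanning cytometry.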
PNC inhibitor – inhibitors of perinucleolar compartment assembly | activity change (PNC), negative = inhibition, % at 10 µM | AID 2417 | 140,000 compounds, 3.1% hits | PC3M PTB-GFP, PNC prevalence imaging, 16 h; active compounds read low;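 active means readout at or below -70, meaning at least 70% loss of cells showing the perinucleolar compartment, a nuclear body marking cancer cells; inconclusive means readout between -30 and a set limit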;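 further: plate controls were DMSO wells for no effect and camptothecin positive control wells for full effect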
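Read-out is percentage of cells bearing a perinucleolar compartment, from automated 20x imaging of fixed, Hoechst-stained PC3M PTB-GFP cells. Cells were seeded 4 h, then exposed 16 h to compound (23 nl of library stock) in duplicate plates.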
NPSR antag – blocks cAMP signaling of the human neuropeptide S receptor. CHO-NPSR cells, cAMP TR-FRET, antagonist mode. Potency, µM (doses to about 38.3 µM), without a hit: top-dose activity change, negative = inhibition, hits mostly inhibitors. 220,000 compounds, 1% hits; further: potency means the concentration at half of the fitted maximal effect; on the % scale 0 is the no-effect control and ±100 the full control effect; nearly all actives have a fitted effect of over 50% in size
Target sequence (Q6W5P4 whole entry, looked up): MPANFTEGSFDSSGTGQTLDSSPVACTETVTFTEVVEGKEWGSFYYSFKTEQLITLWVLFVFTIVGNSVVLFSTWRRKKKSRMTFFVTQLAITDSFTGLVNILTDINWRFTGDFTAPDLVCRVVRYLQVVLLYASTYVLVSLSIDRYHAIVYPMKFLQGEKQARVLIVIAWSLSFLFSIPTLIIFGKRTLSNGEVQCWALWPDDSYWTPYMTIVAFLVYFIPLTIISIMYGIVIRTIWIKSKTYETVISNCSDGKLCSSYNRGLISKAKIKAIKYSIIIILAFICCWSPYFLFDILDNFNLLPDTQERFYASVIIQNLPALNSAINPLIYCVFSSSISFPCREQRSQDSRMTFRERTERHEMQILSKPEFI
IMPase inh – membrane-permeable compound that blocks inositol monophosphatase | CHO-M1 cells, IP1 accumulation, HTRF TR-FRET ratio | inhibition (IP1 accumulation), % at 46.1 µM | 120,000 tested, under 10 active | AID 901; active means well fitted curve in the direction sought with a large enough effect in the signal ratio, not every such curve was filed as active; inconclusive means small, poorly fitted or top-dose-only effect, or a change in a side signal; inactive means no such curve, though single readings can be large or run the other way; the % refers to the signal ratio;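 further: cells stimulated with carbachol in lithium chloride buffer; plate controls were DMSO basal wells for no effect and reference inhibitor wells for full effect; higher means more IMPase inhibition seen as more IP1 and lower FRET ratio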
Target sequence (P97697 whole entry, looked up): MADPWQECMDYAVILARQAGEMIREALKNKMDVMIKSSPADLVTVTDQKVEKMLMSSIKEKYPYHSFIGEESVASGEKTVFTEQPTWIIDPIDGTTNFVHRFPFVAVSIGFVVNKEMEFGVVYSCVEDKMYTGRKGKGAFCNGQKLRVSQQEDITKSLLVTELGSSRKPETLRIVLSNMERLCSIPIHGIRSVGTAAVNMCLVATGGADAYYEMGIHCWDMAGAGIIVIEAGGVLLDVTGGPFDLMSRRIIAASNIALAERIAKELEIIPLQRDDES
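Elevated IP1 in lysates lowers TR-FRET signal (665/620 ratio and 620 channel reported). Cells were CHO-M1, given carbachol (50 uM as added) plus 50mM LiCl, pH 7.4, 30 min, 37C; compounds titrated up to 46 uM; AC50 by Hill equation.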
IMPase Li cell – IMPase inhibition in cells with lithium potentiation; Potency, µM (top dose mostly 59.4 µM), without a hit: top-dose activity, negative = IMPase inhibition, hits mostly inhibitors; CHO-M1 cells, IP1 TR-FRET (IP-One), carbachol + lithium; 210,000 compounds, 0.35% hits;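 further: IP1 builds up when IMPase is blocked and the TR-FRET signal falls; potency means the concentration at half of the fitted maximal effect; plate controls were basal vehicle for no effect and high inhibitor control for full effect; nearly all actives have a fitted effect of over 50% in size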
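CHO cells stably expressing M1 receptor (2000/well, cultured 16–30 h) treated 30 min at 37C with compound plus low lithium. Cytosolic IP1 by TR-FRET (665/620 ratio and 620 channel) after 10 min lysis; AC50 by Hill fit.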
HTT cytoprotect – cytoprotection in Huntington HTT-Q103 PC12 cell model. PC12 HTT-Q103 induced, cytoprotection, ATP luminescence, 40 h. Potency, µM (highest dose often 56.4 µM), inactives show cytoprotection (ATP increase), hits mostly activators. 230,000 compounds, 0.14% hits; further: potency means the concentration at half of the fitted maximal effect; % of control where 0% means no effect; nearly all actives have a fitted effect of over 45% in size
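PC12 cells stably carrying ecdysone-inducible Htt exon 1 (Q103)–GFP were induced with 100 nM tebufenozide (final) alongside library compounds in a dose series. Cytoprotection was scored as retained ATP by ATPlite luminescence.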
Numbers without * were called inactive; ? = inconclusive; . = no result given; [ ] = another dose, or the depositor's remark. In the library only some 3.4% were active in any assay of this set; here they are far more common. Unless noted, the call rests on the fitted dose curve; in most records, active means well fitted curve in the direction sought with a large enough effect; inconclusive means small, poorly fitted or top-dose-only effect, or another doubt; inactive means no such curve, though single readings can be large; an effect the other way counts as inactive or inconclusive.

SMILES | HttQ103 aggreg | PNC inhibitor | NPSR antag | IMPase inh | IMPase Li cell | HTT cytoprotect
CN1/C(=C\C(=O)c2cccc(S(=O)(=O)N3CCCCC3)c2)C(C)(C)c2ccccc21 | ? | -88.0* | -26.5% | . | 2.9% | .
COc1ccc(/C=C2/SC(=O)N(CCNC(=O)C3CCCN3C(=O)c3cccs3)C2=O)cc1 (stereo not drawn) | 18.4% | -99.6* | 12.7% | . | 5.6% | .
CCCCN=c1scc(-c2ccc3c(c2)NC(=O)CO3)n1N=C1CCCC1 | ? | 24.8 | ? | 6.1 | 21.1%[38.3 µM] | 15.2%
CC(=O)Nc1ccc(C(=O)N/N=C/c2ccccc2OCc2ccccc2)cc1 | -0.3% | . | -24.5% | . | 9.6% | -42.5%
Cc1ccc(-c2cnc3n2CCCCC3)cc1 | 1.9% | . | 6.8% | . | 23.8% | -2.6%[10 µM]
CCOC(=O)c1cc(-c2ccc(C#N)cc2)nc2c1c(C)nn2CCC#N | 16.6% | -111.3* | -8.3%[46.1 µM] | 3.2 | ? | -17.4%
CCc1cc(=O)oc2c(C)c(OCC(=O)Nc3ccc(S(=O)(=O)N(CC)CC)cc3)ccc12 | . | . | . | 6.0 | . | .
COc1ccc(C2=NN(C(=O)c3cccs3)C(c3ccccc3O)C2)cc1 (stereo not drawn) | -26.0% | . | 10µM* | . | 12.9% | ?
O=C(CN1CCC(C(O)(c2ccccc2)c2ccccc2)CC1)Nc1ccccc1 | ? | 20.9 | ? | 5.1 | 16.1%[38.3 µM] | -38.2%
CCOC(=O)CSc1nnc(CNC(=O)c2ccc(OC)cc2)n1Cc1ccccc1 | -14.9% | 12.7 | -11.0%[46.1 µM] | 1.7 | 6.8%[38.3 µM] | 6.5%
CC(=N[C@@H]1CCCC[C@H]1N=C(C)c1ccccc1O)c1ccccc1O | 11.5% | -7.8 | 9.5% | . | -9.0% | 6.4%[10 µM]
FC(F)(F)c1nc2cc3nc4ccccc4[nH]c3cc2n1 | 26.4%[9.22 µM] | . | 12.6µM* | . | . | 14.2%[10 µM]
COc1ccccc1C(=O)Nc1ccccc1N1CCN(S(C)(=O)=O)CC1 | -6.2% | -90.9* | ? | 3.3 | 25.8%[38.3 µM] | -8.5%[0.074 µM]
CN1/C(=C\C=N\NC(=O)c2cccnc2)C(C)(C)c2ccccc21 | 6.31µM* | . | -28.9% | . | 10.0% | -31.5%
NC(=O)CS(=O)(=O)c1nc2ccccc2n1Cc1ccccc1F | 16.1% | 30.4 | 2.3%[46.1 µM] | 4.6 | 13.6%[38.3 µM] | 25.1µM*
COC(=O)C1=CN(C)C=C(C(=O)OC)C1c1ccccc1Cl | 6.3% | -108.9* | -1.5% | ? | 0.8% | -6.1%
Cc1ccc(S(=O)(=O)N(C)c2c(C)ccc(S(=O)(=O)NC(C)(C)C)c2C)cc1 | 19.1%[9.22 µM] | . | 51.2% | . | 1.0% | 10.3%[10 µM]
C[C@H](C(=O)c1ccccc1)C(c1ccccc1)N1CCOCC1 (stereo partly drawn) | . | . | . | . | 5.1% | .
COc1ccc(C(=O)NCc2nnc(SCC(=O)N3CCc4ccccc43)n2Cc2ccccc2)cc1 | 18.1% | -100.3* | -9.9% | . | 2.3% | .
COc1ccc(N(C(C)C(=O)N/N=C/c2cc(Br)c(C)o2)S(C)(=O)=O)cc1 (stereo not drawn) | ? | . | 0.4% | . | 0.0% | 0.891µM*
CCCCCCCC/C=C\CCCCCCCC(=O)OC[C@@H](O)COP(=O)(O)O | . | . | . | . | -12.3% | 23.5%
COc1ccc(C(=O)Nc2ccc(NC(=O)c3cccs3)cc2)cc1OC | . | . | . | -12.9 | . | .
O=C(CCCCCN1C(=O)c2ccccc2C1=O)Nc1ccc2c(c1)OCCO2 | 24.6% | 36.9 | -9.4%[46.1 µM] | -0.5 | 15.3%[38.3 µM] | 5.6%
COCCNC(=O)CN(C(=O)Cn1nnc2ccccc21)c1ccc(C)c(F)c1 | -9.2% | -118.8* | -1.2%[46.1 µM] | -5.4 | 14.4% | 6.2%[1.9 µM]
O=C(c1ccco1)N1N=C(c2ccccc2)CC1c1ccc2nccnc2c1 (stereo not drawn) | 23.2%[9.22 µM] | . | -51.5% | . | . | 16.2%[10 µM]
COC(=O)Cn1cnc2c(cnn2-c2ccccc2)c1=O | -10.2% | . | 17.4% | . | -2.5% | 3.0%
Cc1cccc(/C=C/C(=O)c2cc(Br)ccc(=O)c2O)c1 | -3.1% | -4.4 | 10µM* | 4.3 | 17.1%[38.3 µM] | -13.2%
